Screening data deposited in PubChem by National Center for Advancing Translational Sciences (NCATS).
Compounds with a hit are over-represented: about 8.7% of the library has one in this group of screens.
Pf growth 96h – P. falciparum growth inhibition at 96 hours; P. falciparum luciferase reporter growth, 96 h; Potency, µM (doses to about 28.7 µM), actives largely listed as inhibitors; 320,000 tested, 6.9% active; AID 504834
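P. falciparum expressing integrated firefly luciferase, in erythrocytes at 2% hematocrit, 0.05% parasitemia, incubated with compounds 96 h at 37 C, 5% CO2. Growth inhibition read as loss of luminescence; two-generation exposure targets delayed-death apicoplast inhibitors.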
VACV Venus inh – vaccinia inhibition (Venus reporter). 330,000 tested, 0.46% active. Vaccinia virus Venus reporter expression, fluorescence. AID 720580. Potency, µM (titrated, usually from 36.5 µM), actives largely listed as inhibitors; calls by dose curve; tested in A549 cells; also: nearly all actives have a fitted effect of over 30% in size
VACV mCherry inh – inhibitors of vaccinia virus infection (mCherry reporter signal). Vaccinia virus mCherry reporter infection, fluorescence. Potency, µM (highest dose often 36.5 µM), hits mostly inhibitors. 310,000 tested, 0.63% active; calls by dose curve; tested in A549 cells; also: nearly all actives have a fitted effect of over 35% in size
Pf growth 48h – inhibits P. falciparum growth in the first generation, 48 h; P. falciparum luciferase growth in erythrocytes, 48 h; Potency, µM (top dose mostly 28.7 µM), hits mostly inhibitors; 310,000 tested, 5.9% active; AID 504832
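In quantitative HTS format, infected erythrocytes bearing luciferase-reporter parasites were treated for a single generation at 37 C. Luminescence after adding detection reagent served as the growth measure.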
AMA1-RON2 inh – AMA1-RON2 (P. falciparum) interaction inhibition. 360,000 tested, 0.2% active. AID 720542. AlphaScreen AMA1-biotinylated RON2 peptide binding. Potency, µM (doses to about 58.2 µM), usual class: inhibitors; also: nearly all actives have a fitted effect of over 45% in size
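AMA1 (3D7) with his tag at 25 nM final met compounds first, then biotinylated RON2 peptide at 25 nM; detection used donor plus acceptor beads, 10 µg/mL apiece, read by AlphaScreen after 30 min at room temperature.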
A number is an active result; 0 = inactive; ? = inconclusive; - = no result given; [ ] = remark or other dose. Unless noted, calls follow the shape of the dose curve; as a rule, active = well fitted curve in the direction sought with a large enough effect; inconclusive = small, poorly fitted or top-dose-only effect, or another doubt; inactive = no such curve, though single readings can be large; an effect the other way counts as inactive or inconclusive.

SMILES	Pf growth 96h	VACV Venus inh	VACV mCherry inh	Pf growth 48h	AMA1-RON2 inh
Cn1cc(-c2cnc3c(NC=O)cc(-c4cccc(C(F)(F)F)c4)cn23)cn1	-	?	10µM	-	0
COc1ccc(OC)c(C(c2nnnn2CCc2ccccc2)N2CCN(c3ccccc3)CC2)c1 (stereo not drawn)	-	0	0	9.3µM	?
Cc1cccc(N(CC(=O)Nc2cccc(Cl)c2C)S(C)(=O)=O)c1C	-	0	0	-	-
CCCN(CCC)C(=O)CC(c1ccccc1)c1cc(Br)ccc1O (stereo not drawn)	-	?	?	13µM	0
Cc1nonc1CN(C)C(=O)C1CC12CCN(C(=O)/C=C/c1cccc(Cl)c1)CC2 (stereo not drawn)	-	0	0	-	-
CN(C)CCC(=O)N1c2ccccc2Sc2ccc(Cl)cc21	0	0	?	?	0
CCOC(=O)C1CCCN(C(=O)CN2C(=O)C(CC)Oc3ccc(C)cc32)C1 (stereo not drawn)	13µM	0	0	0	0
Cc1ccc(-c2cc(=O)c3cc(F)ccc3[nH]2)cc1	10µM	0	0	?	0
Cc1ccc(C)c(N2CCN(C(=O)CS(=O)(=O)c3cccc4nsnc34)CC2)c1	-	0	0	-	-
C=CCn1c(SCC(=O)NC2CCCC2)nc2sc(C)cc2c1=O	6.57µM	0	0	0	0
COCCNC(=O)CSc1nc2cc(OC)c(OC)cc2c(=O)n1CCC1=CCCCC1	0	-	-	0	0
O=C(Nc1ccc(F)cc1)N(CCCN1CCOCC1)Cc1cc2cc3c(cc2[nH]c1=O)OCO3	0	0	0	13µM	0
Cc1cccnc1NC(=O)/C=C/c1ccc2c(c1)OCO2	10µM	0	0	0	0
COc1ccc(OC)c(N(CC(=O)N2CCC(C)CC2)S(=O)(=O)c2ccccc2)c1	?	-	-	?	0
O=C(Cc1ccc2c(c1)OCO2)N1CCOc2ccc(CN3CCOCC3)cc2C1	-	0	0	-	-
CC(C)(C)OC(=O)NC(Cc1ccccc1)C(=O)N1CCC(C(=O)NCC(=O)Nc2ccc(F)cc2)CC1 (stereo not drawn)	12µM	-	-	?	0
CCN1C(=NCCCCO)N[C@@H](c2cccc(F)c2)C(C(=O)OC)=C1C	?	0	0	0	0
CCOc1ccc(-c2[nH]ncc2Oc2ccccc2OCC)c(O)c1	?	?	-	5.9µM	0
COc1ccc(C2NC(=O)NC(c3ccccc3)=C2c2nc3ccccc3s2)cc1 (stereo not drawn)	-	-	-	?	0
COc1ccc(C2NC(=O)NC(C)=C2C(=O)Nc2cc(C)cc(C)c2)c(OC)c1 (stereo not drawn)	-	0	0	-	-
CN(C)c1ccc(-c2csc(C(C)(O)c3cccc(F)c3)n2)cc1 (stereo not drawn)	-	0	0	-	16µM
CCCCOc1ccc(N(CC(=O)NC2CCCCC2)C(=O)CCC(=O)Nc2ccccn2)cc1	?	0	0	12µM	0
CCc1ccccc1NC(=O)c1ccc2c(SCC(=O)O)c3c(nc2c1)CCC3	-	0	0	-	-
O=C1NCN(c2ccccc2)C12CCN(CCCOc1ccc(F)cc1)CC2	0	?	0	17µM	-
COc1cccc(N2C(=O)C(CC(=O)Nc3ccccc3)N(CCc3sccc3C)C2=O)c1 (stereo not drawn)	-	0	0	-	-
SMILES	Pf growth 96h	VACV Venus inh	VACV mCherry inh	Pf growth 48h	AMA1-RON2 inh
CCC(=O)OCCCNc1nc(-c2ccc(Cl)cc2)nc2ccccc12	-	0	0	-	-
Cc1cc(C[n+]2ccsc2N)c2ncccc2c1	?	-	-	0	0
COc1cc(C(=O)N(C)C2CCCCC2)ccc1OC1CCN(C(C)=O)CC1	?	-	-	0	0
COc1ccccc1Nc1nc(N)nc(CSc2nc(C)cc(C)n2)n1	-	-	-	0	0
Cc1ccc(-n2nc3c(=O)n(CCCC(=O)NCc4ccc(F)cc4)nc(C)c3c2C)cc1	0	0	0	8.3µM	0
CCOC(=O)c1ccc(NC(=O)c2ccccc2[N+](=O)[O-])cc1	0	0	0	0	0
C=CCN1CC[C@@H](O)C(=C)S1(=O)=O	-	0	0	-	-
O=C(Cn1c(=O)n(Cc2ccc3c(c2)OCO3)c(=O)c2ccc(C(=O)NC3CCCCC3)cc21)Nc1ccccc1F	-	0	0	-	-
O=C(NC(Nc1ncc(S(=O)(=O)c2ccc([N+](=O)[O-])cc2)s1)(C(F)(F)F)C(F)(F)F)c1ccc(Cl)cc1	-	?	17.8µM	9.28µM	0
COc1ccc(OC)c(S(=O)(=O)N2CCN(Cc3nc4ccc(C)cc4o3)CC2)c1	-	0	0	-	-
COc1ccccc1NC(=O)C1=C(C)Nc2nc3ccccc3n2C1c1cccc(Br)c1 (stereo not drawn)	-	0	0	-	-
O=C(/C=C/c1cccc(C(F)(F)F)c1)Nc1cccc(C(F)(F)F)c1	?	?	?	7.4µM	0
CCN(Cc1ccccc1)C(=O)Cn1c(=O)n(-c2ccccc2)c(=O)c2c1c1cc(C)ccc1n2C	-	0	0	-	-
Cn1c2ccccc2c2cc(C(=O)NNC(=O)CCl)sc21	9.3µM	0	0	?	0
O=C(CCCN1CCC(C(=O)c2ccc(F)cc2)CC1)c1ccc(F)cc1	0	-	-	?	0
CC(C)(C)c1ccc(OCCOc2ccc(C(C)(C)C)cc2NC=O)c(NC=O)c1	2.6µM	?	0	10µM	0
O=C(Nc1ccc(Cl)c(S(=O)(=O)N2CCOCC2)c1)c1ccc(OCC2CCCO2)cc1 (stereo not drawn)	4.15µM	0	0	11.7µM	0
CCCc1cc(=O)oc2cc(C)cc(OCC(=O)Nc3ccc(CN4CCOCC4)cc3)c12	8.3µM	-	-	?	0
COc1ccc(C)cc1Nc1nc(N)c2cc(OC)c(OC)cc2n1	0	?	?	1µM	?
COc1ccc(NC2=C(NC(C)=O)C(=O)c3ccccc3C2=O)cc1	0	0	0	?	0
O=C(CCCN1CCC(O)(c2cccc(C(F)(F)F)c2)CC1)c1ccc(F)cc1	5.86µM	0	0	8.28µM	0
CCCc1cc(=O)[nH]c(SCC(=O)N2CCN(S(=O)(=O)c3ccc(C)cc3)C2)n1	13µM	0	0	-	0
CCC(C)c1ccc(NC(=O)CN(C)CC(=O)Nc2cccc(OC)c2)cc1 (stereo not drawn)	?	0	0	12µM	0
C=CCc1ccc(O)c(-c2cc(CC=C)ccc2O)c1	3.7µM	0	0	?	0
CCOc1ccccc1NC(=O)CN(CCc1ccccc1)S(=O)(=O)c1ccc(C)cc1	-	0	0	-	-
CCn1c(=O)cc(SCC(=O)NCc2ccc(Cl)cc2)c2ccccc21	-	0	0	-	-
CCN(CC)S(=O)(=O)c1cccc(NC(=O)Nc2cccc(C(F)(F)F)c2)c1	4.15µM	-	-	-	0
Cc1cccn2c(=O)c3cc(C(=O)NCC4CCCO4)c(=N)n(CCc4ccccc4)c3nc12 (stereo not drawn)	?	0	0	4.65µM	0
